# Results published in the supplement of paper PMC4466140.
# How the values were obtained:
# Experiment in all cases: SPOT peptide array binding signal intensity (averaged, normalized) (arbitrary units (background-subtracted, floor 0; scale differs between SH3 domains)); higher = stronger binding of the SH3 domain to the peptide
# [1] = target: ScBbc1
# Summary of the method: (§1)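 Spot intensities were captured after detection with anti-GST antibody, an HRP-linked anti-mouse secondary and luminol, and quantified with Genespotter. The probes were GST-fused SH3 domains from four yeast species, produced in E. coli BL21(DE3), purified on glutathione Sepharose and incubated at 10 μg/ml overnight at 4°C on cellulose-bound synthetic 15-mer peptides with cysteines replaced by serines. Binding signal is the normalized, background-subtracted spot intensity averaged over replicates, and its arbitrary units differ between domains.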
# [2] = target: ScBem1-D1
# Summary of the method: as §1
# [3] = target: ScBzz1-D1
# Summary of the method: as §1
# [4] = target: ScBzz1-D2
# Summary of the method: as §1
# [5] = target: ScCyk3
# Summary of the method: as §1
# [6] = target: ScFus1
# Summary of the method: as §1
# [7] = target: ScHof1
# Summary of the method: as §1
# [8] = target: ScHse1
# Summary of the method: as §1
# [9] = target: ScLsb1
# Summary of the method: as §1
# [10] = target: ScLsb2
# Summary of the method: as §1
# [11] = target: ScLsb3
# Summary of the method: as §1
# [12] = target: ScLsb4
# Summary of the method: as §1
# [13] = target: ScMyo3
# Summary of the method: as §1
# [14] = target: ScMyo5
# Summary of the method: as §1
# [15] = target: ScNbp2
# Summary of the method: as §1
# [16] = target: ScPex13
# Summary of the method: as §1
# [17] = target: ScRvs167
# Summary of the method: as §1
# [18] = target: ScSho1
# Summary of the method: as §1
# [19] = target: ScSla1-D1-D2
# Summary of the method: as §1
# [20] = target: ScSla1-D3
# Summary of the method: as §1
# [21] = target: SpAbp1-D1
# Summary of the method: as §1
# [22] = target: SpBbc1
# Summary of the method: as §1
# [23] = target: SpBzz1-D1
# Summary of the method: as §1
# [24] = target: SpBzz1-D2
# Summary of the method: as §1
# [25] = target: SpCyk3
# Summary of the method: as §1
# [26] = target: SpHof1
# Summary of the method: as §1
# [27] = target: SpHof1-2
# Summary of the method: as §1
# [28] = target: SpHof1-3
# Summary of the method: as §1
# [29] = target: SpHse1
# Summary of the method: as §1
# [30] = target: SpLsb1
# Summary of the method: as §1
# [31] = target: SpLsb4
# Summary of the method: as §1
# [32] = target: SpMyo1
# Summary of the method: as §1
# [33] = target: SpNbp2
# Summary of the method: as §1
# [34] = target: SpPex13
# Summary of the method: as §1
# [35] = target: SpRvs167
# Summary of the method: as §1
# [36] = target: SpSla1-D1-D2
# Summary of the method: as §1
# [37] = target: SpSla1-D3
# Summary of the method: as §1
binder,measurement,setting,value
TEVPIPRRPPPPQAA,SPOT peptide array binding signal intensity,[1],≤ 0
same,SPOT peptide array binding signal intensity,[2],≤ 0
same,SPOT peptide array binding signal intensity,[3],14
same,SPOT peptide array binding signal intensity,[4],12
same,SPOT peptide array binding signal intensity,[5],≤ 0
same,SPOT peptide array binding signal intensity,[6],1
same,SPOT peptide array binding signal intensity,[7],≤ 0
same,SPOT peptide array binding signal intensity,[8],≤ 0
same,SPOT peptide array binding signal intensity,[9],5
same,SPOT peptide array binding signal intensity,[10],≤ 0
same,SPOT peptide array binding signal intensity,[11],118
same,SPOT peptide array binding signal intensity,[12],2
same,SPOT peptide array binding signal intensity,[13],1370
same,SPOT peptide array binding signal intensity,[14],569
same,SPOT peptide array binding signal intensity,[15],12
same,SPOT peptide array binding signal intensity,[16],≤ 0
same,SPOT peptide array binding signal intensity,[17],1.83
same,SPOT peptide array binding signal intensity,[18],≤ 0
same,SPOT peptide array binding signal intensity,[19],≤ 0
same,SPOT peptide array binding signal intensity,[20],≤ 0
same,SPOT peptide array binding signal intensity,[21],≤ 0
same,SPOT peptide array binding signal intensity,[22],1.25
same,SPOT peptide array binding signal intensity,[23],37
same,SPOT peptide array binding signal intensity,[24],0.25
same,SPOT peptide array binding signal intensity,[25],≤ 0
same,SPOT peptide array binding signal intensity,[26],≤ 0
same,SPOT peptide array binding signal intensity,[27],≤ 0
same,SPOT peptide array binding signal intensity,[28],≤ 0
same,SPOT peptide array binding signal intensity,[29],8
same,SPOT peptide array binding signal intensity,[30],1
same,SPOT peptide array binding signal intensity,[31],90.5
same,SPOT peptide array binding signal intensity,[32],1920
same,SPOT peptide array binding signal intensity,[33],1
same,SPOT peptide array binding signal intensity,[34],≤ 0
same,SPOT peptide array binding signal intensity,[35],≤ 0
same,SPOT peptide array binding signal intensity,[36],≤ 0
same,SPOT peptide array binding signal intensity,[37],1
